Eight sequences from PMC7862700, “An all-to-all approach to the identification of sequence-specific readers for epigenetic DNA modifications on cytosine” can be followed below.

What all share (experiment): DAPPL (digital affinity profiling via proximity ligation, sequencing); 10 mM Tris-HCl pH 7.5, 50 mM NaCl, 1 mM DTT, 4% glycerol, room temperature, 30 min; GST-TFs on glutathione beads, 16-mer random dsDNA library, 0.1% formaldehyde crosslink after washing; high values mean tight binding
Holding throughout (settings): protein: recombinant; tags: N-terminal GST; dsDNA, one strand shown

The target in assay [1] is T1, FLI1 (Homo sapiens, UniProt Q01543 1-452).
T1 sequence: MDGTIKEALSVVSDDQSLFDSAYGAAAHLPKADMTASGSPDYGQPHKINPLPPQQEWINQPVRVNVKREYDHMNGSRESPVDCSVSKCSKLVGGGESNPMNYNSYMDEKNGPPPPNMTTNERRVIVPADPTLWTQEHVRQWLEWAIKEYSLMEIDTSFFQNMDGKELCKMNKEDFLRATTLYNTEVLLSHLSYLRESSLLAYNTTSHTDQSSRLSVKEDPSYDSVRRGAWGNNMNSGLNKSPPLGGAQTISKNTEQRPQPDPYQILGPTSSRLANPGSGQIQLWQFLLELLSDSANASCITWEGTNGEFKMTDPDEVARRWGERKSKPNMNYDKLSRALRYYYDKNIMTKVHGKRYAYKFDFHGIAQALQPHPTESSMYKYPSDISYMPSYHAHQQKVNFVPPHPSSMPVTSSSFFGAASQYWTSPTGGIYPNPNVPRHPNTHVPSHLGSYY
The essentials: (§1)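 A tag-only sample was pooled with DNA-barcoded human transcription factors that had been expressed in yeast as GST fusions and captured on glutathione beads. The pools were incubated for 30 min at room temperature with 200 nmole of a random double-stranded 16-mer DNA library in Tris/NaCl/DTT/glycerol buffer, then washed, crosslinked with 0.1% formaldehyde, proximity-ligated (BsaI/T4 ligase, 1 h, 37 °C), PCR-amplified and sequenced on an Illumina NextSeq500. Binding signal is each hexamer's read frequency for a factor divided by its frequency for the tag-only sample.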

In assay [2] the target is T2, ELK1 (Homo sapiens, UniProt P19419 1-428).
T2 sequence: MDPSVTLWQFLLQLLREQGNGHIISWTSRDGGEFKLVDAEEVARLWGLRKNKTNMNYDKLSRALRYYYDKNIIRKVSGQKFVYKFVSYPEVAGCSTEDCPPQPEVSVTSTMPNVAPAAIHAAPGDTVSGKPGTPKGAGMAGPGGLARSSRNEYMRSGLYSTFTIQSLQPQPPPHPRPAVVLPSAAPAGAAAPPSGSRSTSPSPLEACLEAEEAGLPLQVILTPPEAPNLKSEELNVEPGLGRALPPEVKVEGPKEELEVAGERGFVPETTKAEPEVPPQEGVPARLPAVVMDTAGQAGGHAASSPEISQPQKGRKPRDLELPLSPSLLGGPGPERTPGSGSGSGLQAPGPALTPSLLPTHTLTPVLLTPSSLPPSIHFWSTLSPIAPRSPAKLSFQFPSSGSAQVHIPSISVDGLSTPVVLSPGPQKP
The essentials:
as §1

Assay [3] deals with T3, GABPA (Homo sapiens, UniProt Q06546 1-454).
T3 sequence: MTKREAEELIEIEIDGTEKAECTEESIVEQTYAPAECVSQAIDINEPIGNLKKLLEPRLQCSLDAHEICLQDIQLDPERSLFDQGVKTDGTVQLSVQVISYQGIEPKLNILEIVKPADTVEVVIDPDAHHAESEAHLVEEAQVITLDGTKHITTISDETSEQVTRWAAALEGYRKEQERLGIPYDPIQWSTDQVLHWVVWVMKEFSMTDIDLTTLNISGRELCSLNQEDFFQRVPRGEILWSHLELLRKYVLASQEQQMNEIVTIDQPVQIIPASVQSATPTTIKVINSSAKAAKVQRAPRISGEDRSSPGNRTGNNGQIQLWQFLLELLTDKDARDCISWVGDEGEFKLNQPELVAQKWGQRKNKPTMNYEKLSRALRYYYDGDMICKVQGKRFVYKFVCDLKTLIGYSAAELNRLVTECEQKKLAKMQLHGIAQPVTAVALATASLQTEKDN
The essentials:
as §1

Assay [4] concerns the target T4, ERG (Homo sapiens, UniProt P11308 1-479).
T4 sequence: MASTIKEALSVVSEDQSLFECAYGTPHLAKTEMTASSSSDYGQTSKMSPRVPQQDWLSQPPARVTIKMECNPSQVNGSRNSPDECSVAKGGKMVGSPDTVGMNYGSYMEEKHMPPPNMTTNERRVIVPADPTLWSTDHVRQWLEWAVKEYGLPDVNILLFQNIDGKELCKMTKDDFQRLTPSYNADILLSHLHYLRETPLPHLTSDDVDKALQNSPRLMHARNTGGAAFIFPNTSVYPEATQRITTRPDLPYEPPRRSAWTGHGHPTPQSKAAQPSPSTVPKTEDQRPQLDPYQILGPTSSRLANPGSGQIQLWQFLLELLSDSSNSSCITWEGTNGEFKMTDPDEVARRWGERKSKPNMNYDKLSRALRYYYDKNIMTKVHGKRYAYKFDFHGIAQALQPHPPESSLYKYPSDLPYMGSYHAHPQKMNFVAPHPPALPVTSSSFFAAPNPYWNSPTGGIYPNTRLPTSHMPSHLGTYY
The essentials: as §1

In assay [5] the target is ELF1 (Homo sapiens, UniProt P32519 1-619). The method in brief:
as §1

In assay [6] the target is T5, EHF (Homo sapiens, UniProt Q9NZC4 1-300).
T5 sequence: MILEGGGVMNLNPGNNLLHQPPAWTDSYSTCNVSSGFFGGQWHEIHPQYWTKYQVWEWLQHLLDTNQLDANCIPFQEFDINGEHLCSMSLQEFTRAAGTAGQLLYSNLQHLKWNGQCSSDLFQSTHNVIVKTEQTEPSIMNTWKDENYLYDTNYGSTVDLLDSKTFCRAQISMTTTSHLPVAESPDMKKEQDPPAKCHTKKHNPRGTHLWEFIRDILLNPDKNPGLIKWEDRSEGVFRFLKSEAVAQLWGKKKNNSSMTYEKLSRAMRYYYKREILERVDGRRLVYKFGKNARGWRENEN
The method in brief: as §1

The target of assay [7] is SPI1 (Homo sapiens, UniProt P17947 1-270). The essentials:
as §1

The target in assay [8] is SPIB (Homo sapiens, UniProt Q01892 1-262). The essentials:
as §1

The target in assay [9] is T6, ELK3 (Homo sapiens, UniProt P41970 1-407).
T6 sequence: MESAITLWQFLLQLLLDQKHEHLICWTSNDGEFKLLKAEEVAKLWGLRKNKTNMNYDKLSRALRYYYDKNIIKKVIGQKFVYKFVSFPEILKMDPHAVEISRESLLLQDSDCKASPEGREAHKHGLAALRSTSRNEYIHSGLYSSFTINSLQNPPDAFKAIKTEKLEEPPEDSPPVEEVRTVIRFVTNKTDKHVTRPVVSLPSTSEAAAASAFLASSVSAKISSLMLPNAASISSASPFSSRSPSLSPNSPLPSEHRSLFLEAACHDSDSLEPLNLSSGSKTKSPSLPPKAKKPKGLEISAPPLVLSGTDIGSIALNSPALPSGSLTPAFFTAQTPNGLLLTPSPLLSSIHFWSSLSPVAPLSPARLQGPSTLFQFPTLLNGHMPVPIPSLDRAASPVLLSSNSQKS
The method in brief: as §1

Chain of ELF1 (P32519 whole entry): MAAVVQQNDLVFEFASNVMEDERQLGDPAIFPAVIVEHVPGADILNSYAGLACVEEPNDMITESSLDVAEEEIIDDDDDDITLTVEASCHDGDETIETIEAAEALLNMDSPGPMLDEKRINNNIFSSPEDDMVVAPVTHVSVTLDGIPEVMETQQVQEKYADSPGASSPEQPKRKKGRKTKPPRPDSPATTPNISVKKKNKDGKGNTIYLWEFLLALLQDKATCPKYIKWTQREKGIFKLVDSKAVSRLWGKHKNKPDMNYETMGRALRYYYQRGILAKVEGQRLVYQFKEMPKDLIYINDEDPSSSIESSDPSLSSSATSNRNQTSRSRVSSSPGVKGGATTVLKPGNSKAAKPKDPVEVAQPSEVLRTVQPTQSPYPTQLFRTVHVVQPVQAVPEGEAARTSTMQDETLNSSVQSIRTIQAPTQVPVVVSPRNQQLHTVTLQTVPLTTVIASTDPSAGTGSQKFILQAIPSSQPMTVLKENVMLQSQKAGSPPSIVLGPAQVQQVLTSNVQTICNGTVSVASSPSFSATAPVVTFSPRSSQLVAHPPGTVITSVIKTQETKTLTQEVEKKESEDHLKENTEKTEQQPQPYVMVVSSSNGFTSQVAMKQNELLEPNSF
Chain of SPIB (Q01892 whole entry): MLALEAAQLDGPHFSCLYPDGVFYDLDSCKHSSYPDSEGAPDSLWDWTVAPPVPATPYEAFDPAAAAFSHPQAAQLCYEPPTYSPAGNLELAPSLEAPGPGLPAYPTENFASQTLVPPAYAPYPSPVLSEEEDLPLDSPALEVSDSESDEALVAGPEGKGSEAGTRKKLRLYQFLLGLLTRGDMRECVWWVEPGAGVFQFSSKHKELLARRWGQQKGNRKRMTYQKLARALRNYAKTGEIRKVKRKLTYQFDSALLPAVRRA

As for TGCATG, the binding signal in [1] was 1.12 fold enrichment (6-mer frequency, TF over GST control); in assay [2], 1.09 fold enrichment (6-mer frequency, TF over GST control); in assay [3], 1.13 fold enrichment (6-mer frequency, TF over GST control); in assay [4] it was 1.13 fold enrichment (6-mer frequency, TF over GST control); in [5] it was 1.15 fold enrichment (6-mer frequency, TF over GST control); in [6], 1.15 fold enrichment (6-mer frequency, TF over GST control). The binding signal in assay [7] is 1.02 fold enrichment (6-mer frequency, TF over GST control); in assay [8], 1.14 fold enrichment (6-mer frequency, TF over GST control); in assay [9], 1.14 fold enrichment (6-mer frequency, TF over GST control).

As to TAACCA, the binding signal in [1] was 1.12 fold enrichment (6-mer frequency, TF over GST control); in assay [2], 1.12 fold enrichment (6-mer frequency, TF over GST control); in [3], 1.08 fold enrichment (6-mer frequency, TF over GST control); in assay [4] it was 1.12 fold enrichment (6-mer frequency, TF over GST control); in [5], 1.11 fold enrichment (6-mer frequency, TF over GST control); in assay [6] it was 1.15 fold enrichment (6-mer frequency, TF over GST control). Further, the binding signal was 1.06 fold enrichment (6-mer frequency, TF over GST control) in assay [7]; 1.11 fold enrichment (6-mer frequency, TF over GST control) in assay [8]; 1.16 fold enrichment (6-mer frequency, TF over GST control) in assay [9].

In the case of TGGTCC, the binding signal in assay [1] was 1.25 fold enrichment (6-mer frequency, TF over GST control); in assay [2], 1.23 fold enrichment (6-mer frequency, TF over GST control); in [3], 1.18 fold enrichment (6-mer frequency, TF over GST control); in assay [4], 1.26 fold enrichment (6-mer frequency, TF over GST control); in [5], 1.35 fold enrichment (6-mer frequency, TF over GST control); in [6] it was 1.26 fold enrichment (6-mer frequency, TF over GST control). Moreover, the binding signal is 1.18 fold enrichment (6-mer frequency, TF over GST control) in assay [7]; 1.32 fold enrichment (6-mer frequency, TF over GST control) in [8]; 1.15 fold enrichment (6-mer frequency, TF over GST control) in [9].

For the sequence AAAAAA, the binding signal in assay [1] is 1.29 fold enrichment (6-mer frequency, TF over GST control); in [2], 1.28 fold enrichment (6-mer frequency, TF over GST control); in assay [3] it was 1.3 fold enrichment (6-mer frequency, TF over GST control); in [4] it was 1.2 fold enrichment (6-mer frequency, TF over GST control); in assay [5], 1.32 fold enrichment (6-mer frequency, TF over GST control); in assay [6] it was 1.45 fold enrichment (6-mer frequency, TF over GST control). Besides, the binding signal in assay [7] is 1.52 fold enrichment (6-mer frequency, TF over GST control); in [8], 1.4 fold enrichment (6-mer frequency, TF over GST control); in assay [9], 1.41 fold enrichment (6-mer frequency, TF over GST control).

As to CCTGCC, the binding signal in assay [1] is 1.17 fold enrichment (6-mer frequency, TF over GST control); in assay [2], 1.34 fold enrichment (6-mer frequency, TF over GST control); in [3], 1.25 fold enrichment (6-mer frequency, TF over GST control); in assay [4], 1.3 fold enrichment (6-mer frequency, TF over GST control); in [5], 1.31 fold enrichment (6-mer frequency, TF over GST control); in assay [6], 1.39 fold enrichment (6-mer frequency, TF over GST control). In addition, the binding signal is 1.28 fold enrichment (6-mer frequency, TF over GST control) in [7]; 1.43 fold enrichment (6-mer frequency, TF over GST control) in assay [8]; 1.13 fold enrichment (6-mer frequency, TF over GST control) in [9].

On to TGCCCT, for which the binding signal in assay [1] is 1.21 fold enrichment (6-mer frequency, TF over GST control); in [2] it was 1.25 fold enrichment (6-mer frequency, TF over GST control); in [3], 1.21 fold enrichment (6-mer frequency, TF over GST control); in [4], 1.09 fold enrichment (6-mer frequency, TF over GST control); in [5] it was 1.25 fold enrichment (6-mer frequency, TF over GST control); in assay [6] it was 1.12 fold enrichment (6-mer frequency, TF over GST control). Also, the binding signal in assay [7] was 1.15 fold enrichment (6-mer frequency, TF over GST control); in [8], 1.16 fold enrichment (6-mer frequency, TF over GST control); in assay [9] it was 1.07 fold enrichment (6-mer frequency, TF over GST control).

AAGCGG: the binding signal in assay [1] is 1.13 fold enrichment (6-mer frequency, TF over GST control); in assay [2], 1.05 fold enrichment (6-mer frequency, TF over GST control); in assay [3], 1.11 fold enrichment (6-mer frequency, TF over GST control); in assay [4], 1.1 fold enrichment (6-mer frequency, TF over GST control); in assay [5], 1.11 fold enrichment (6-mer frequency, TF over GST control); in assay [6], 1.15 fold enrichment (6-mer frequency, TF over GST control). Besides, the binding signal in assay [7] was 1.81 fold enrichment (6-mer frequency, TF over GST control); in [8], 1.03 fold enrichment (6-mer frequency, TF over GST control); in assay [9], 1.11 fold enrichment (6-mer frequency, TF over GST control).

TGTCCT: the binding signal in assay [1] was 1.37 fold enrichment (6-mer frequency, TF over GST control); in [2], 1.38 fold enrichment (6-mer frequency, TF over GST control); in assay [3], 1.58 fold enrichment (6-mer frequency, TF over GST control); in [4], 1.38 fold enrichment (6-mer frequency, TF over GST control); in [5], 1.5 fold enrichment (6-mer frequency, TF over GST control); in assay [6] it was 1.52 fold enrichment (6-mer frequency, TF over GST control). Besides, the binding signal is 1.44 fold enrichment (6-mer frequency, TF over GST control) in assay [7]; 1.54 fold enrichment (6-mer frequency, TF over GST control) in assay [8]; 1.41 fold enrichment (6-mer frequency, TF over GST control) in [9].
